Reference: ChEMBL document CHEMBL1157539, “Thousands of chemical starting points for antimalarial lead identification” (Nature, 2010)

What was measured:
Format in all cases: functional
Plasmodium falciparum [1] = assay: GSK_TCMDC: Inhibition of Plasmodium falciparum 3D7 in whole red blood cells, using parasite LDH activity as an index of growth. Test compounds present at 2uM
Plasmodium falciparum [2] = assay: GSK_TCMDC: Inhibition of Plasmodium falciparum Dd2 in whole red blood cells, using parasite LDH activity as an index of growth. Test compounds present at 2uM
HepG2 = assay: GSK_TCMDC: Percent inhibition of human HepG2 cell line. Test compounds present at 10uM.

Structure (SMILES) | Inhibition (Plasmodium falciparum [1]) | Inhibition (Plasmodium falciparum [2]) | Inhibition (HepG2)
Oc1ccccc1CNCC(O)c1cccc(C(F)(F)F)c1 (stereo not drawn) | 100% | 97% | 1%
CC[C@H]1CN2CC[C@@H]1C[C@H]2[C@H](O)c1cc(-c2cccnc2)nc2ccc(OC)cc12.Cl | 99% | 99% | 20%
CCCCCNC(=N)N/N=C/c1c[nH]c2ccc(OC)cc12.Cl | 86% | 2% | 16%
O=C(/C=C/c1ccc(Cl)c(Cl)c1)NCC1CCC(N2CCC(c3c[nH]c4ccccc34)CC2)CC1 (stereo not drawn) | 100% | 95% | 48%
COc1ccc(CCNCc2ccc3c(C)cc(N)nc3c2)cc1 | 100% | 69% | 12%
COC(=O)c1ccc(CC(C)NCC(O)c2ccccc2Cl)cc1 (stereo not drawn) | 94% | 55% | 1%
CC(=O)C1(c2ccccc2)CCN(CCC2(c3ccc(Cl)c(Cl)c3)CN(C(=O)CC(C)C)CCO2)CC1 (stereo not drawn) | 92% | 94% | 7%
CC[C@H]1CN2CC[C@H]1C[C@H]2[C@H](OC(=O)c1ccccc1)c1cc(C#N)nc2ccc(OC)cc12 | 97% | 49% | 19%
O=C(/C=C/c1ccc(Cl)c(Cl)c1)N1CCC(CN2CCC(c3c[nH]c4cc(C(F)(F)F)ccc34)CC2)CC1 | 99% | 38% | 6%
C=C[C@H]1CN2CC[C@@H]1C[C@H]2[C@H](O)c1cc(-c2ccc(F)cc2)nc2ccc(OC)cc12.Cl | 99% | 98% | 5%
COc1cc(C(=O)NC2CCC(CN3CCC(c4c[nH]c5ccccc45)CC3)CC2)cc(Cl)n1 (stereo not drawn) | 99% | 45% | 33%
